Rpn11 inh = Rpn11 (PSMD14) deubiquitinase inhibitors, primary screen, biochemical, fluorescence polarization, uHTS. 0.59% of 360,000 active. AID 588493, 2011. inhibition, % at 20 µM. 26S proteasome non-ATPase regulatory subunit 14 (Homo sapiens), O00487. human 26S proteasome, Ub4-pepOG fluorescence polarization; 20S core pre-blocked with epoxomicin;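 active = inhibition at 20 µM, scaled to each plate's controls, above about 33%, limit read from the data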
NR3A LBD binder = binders of NR3A ligand-binding domain, primary screen, biophysical, differential scanning fluorimetry, uHTS; Glutamate receptor ionotropic, NMDA 3A (GRIN3A) ligand-binding domain; NR3A LBD differential scanning fluorimetry, Tm shift; 0% = protein alone, 100% = glycine-bound protein; Tm shift relative to glycine control, % at 25 µM; 2.5% of 340,000 active; AID 1259313, 2017;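 active = melting temperature shift of at least 10% of the positive control shift, at one fixed dose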
TPT1 inh = Candida albicans TPT1 enzyme inhibitors, primary screen, biochemical, fluorescence polarization | recombinant caTPT1, FP RNA substrate dephosphorylation | inhibition, % at 5 µM | tRNA 2'-phosphotransferase TPT1 (Candida albicans SC5314) | AID 1962, 2009 | 0.81% of 300,000 active;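 active = inhibition above the mean of all tested compounds plus 3 SD, set per screening campaign, cut at about 24% in these data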;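 also: plate controls were DMSO alone for no effect and ferristatin control at 100 nM for full effect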
dFosB activator = activators of delta FosB homodimer, primary screen, biochemical, fluorescence polarization, TAMRA-CDK5 oligo, single point; Protein FosB (Mus musculus), P13346; purified delta FosB; percent of positive-control signal above neutral wells; activation, % at 25 µM; 0.99% of 340,000 active;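 active = mean activation above about 17%, with every replicate also reaching it, limit read from the data, passing the limit was not always enough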
Target sequence (P13346 whole entry, looked up): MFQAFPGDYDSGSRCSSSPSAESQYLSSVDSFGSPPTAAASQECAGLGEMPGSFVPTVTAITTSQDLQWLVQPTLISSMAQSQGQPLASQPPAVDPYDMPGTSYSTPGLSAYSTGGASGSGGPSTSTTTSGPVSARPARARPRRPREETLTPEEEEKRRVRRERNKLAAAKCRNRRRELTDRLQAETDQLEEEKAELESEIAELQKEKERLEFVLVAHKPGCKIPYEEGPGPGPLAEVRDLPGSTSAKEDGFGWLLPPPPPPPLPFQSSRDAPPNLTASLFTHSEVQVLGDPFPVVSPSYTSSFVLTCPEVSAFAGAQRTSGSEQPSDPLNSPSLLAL
ZTA counter = blocks Epstein-Barr virus ZTA, an EBNA-1 counter-screen | ZTA-DNA binding, fluorescence polarization | inhibition, % at 11 µM | 0.15% of 320,000 active | AID 2234; in the data active = inhibition above about 33%
EBNA-1 inhibitor = EBNA-1 DNA-binding inhibitors, primary screen, biochemical, fluorescence polarization; inhibition, % at 14.8 µM; 0.34% of 300,000 active; AID 1950, 2009; in the data active = inhibition above about 28%
Active calls of the source: *; / = not tested or not shown. Compounds with a hit are over-represented: about 4.5% of the library has one in this group of screens.

SMILES | Rpn11 inh | NR3A LBD binder | TPT1 inh | dFosB activator | ZTA counter | EBNA-1 inhibitor
O=C(N/N=C/c1c(Cl)cccc1Cl)C(=O)NC1CC1 | -1.2 | 10.3* | 1.3 | 14.5 | 11.0 | 2.7
CCCCCC(=O)N=Nc1c(O)[nH]c2ccc([N+](=O)[O-])cc12 | 2.1 | 30.0* | -2.9 | -3.0 | -8.9 | 5.8
CCCCNC(=S)Nc1ccc(-c2nc3ccc(C)cc3s2)cc1 | 12.3 | 31.2* | 1.1 | -5.3 | 1.2 | 14.8
COCCn1c(SCc2nc(N)nc(Nc3ccccc3C)n2)nc2ccccc2c1=O | -0.2 | -1.2 | 1.4 | -2.6 | 7.0 | 1.3
COc1cc(OC)c(C(=O)NNC(=O)CN(C)S(=O)(=O)c2ccc(Cl)cc2)cc1OC | -1.9 | 34.7* | -1.7 | -4.1 | 6.1 | -1.9
Cc1c(Cl)ccc2c(C(O)CBr)cc(-c3ccccc3)nc12 (stereo not given) | 0.9 | 31.8* | / | -4.0 | / | /
CCN1C(=O)C(CC(=O)Nc2ccc(OC)cc2)N(Cc2ccc3c(c2)OCO3)C1=S (stereo not given) | 4.2 | 21.8* | -1.1 | -3.2 | 19.7 | 10.5
COc1ccc(C(=O)N/C(=C\c2ccccc2)C(=O)Nc2ccccc2C(=O)O)cc1 | -2.0 | -1.3 | -0.4 | -1.7 | 14.4 | 4.3
CCn1nc(C(=O)OC(C(=O)c2c[nH]c3ccccc23)c2ccccc2)c2ccccc2c1=O (stereo not given) | 10.5 | 19.6* | 0.7 | -3.5 | -19.2 | -5.0
O=C(COC(=O)c1c(Cl)ccc(Cl)c1Cl)NC(=O)NCc1ccccc1 | -2.2 | -7.1 | 1.6 | -8.6 | 13.0 | 8.8
C[C@H](CO)N1C[C@H](C)[C@H](CN(C)Cc2ccc(Oc3ccccc3)cc2)Oc2ccc(NC(=O)Nc3cccc4ccccc34)cc2CC1=O | 5.1 | 12.2* | / | 3.0 | / | /
COc1ccc(/C=N/NC(=O)CCSc2nc3ccccc3s2)cc1OC | -3.9 | -3.0 | -0.9 | 0.3 | 9.7 | 6.7
COc1cc(/C=C/C(O)=C/C(=O)/C=C/c2ccc(O)cc2)ccc1O | / | 23.2* | / | -16.9 | 19.5 | /
CC(=O)Nc1ccc(/C=C2\CCc3ccccc3C2=O)cc1 | 2.8 | -6.6 | 0.8 | -19.2 | 4.2 | 3.1
COC(=O)CSc1nc(C2CC2)cc(C(F)(F)F)c1C#N | 1.3 | 18.0* | 1.5 | 8.0 | 0.7 | -4.1
Cc1c(C(=O)N/N=C/c2cccs2)nnn1-c1nonc1N | -3.3 | 10.3* | 4.5 | 5.4 | 5.2 | 2.5
Cc1ccc(C)c(NC(=O)CN(C)C(=O)c2cccc(S(=O)(=O)N3CCN(Cc4ccccc4)CC3)c2)c1 | 6.8 | 17.4* | -6.8 | -9.0 | -1.9 | -3.4
CCOc1cccc(-c2csc(C3COc4ccccc4O3)n2)c1 (stereo not given) | 0.7 | -6.0 | 1.1 | -4.2 | 8.2 | 19.1
Cc1nc2ccccc2nc1N1CCCCC1 | 2.1 | 1.5 | / | 5.5 | / | /
CN(CC(=O)Nc1ccc(S(=O)(=O)N2CCCC2)cc1)Cc1ccc(Cl)cc1Cl | 3.4 | -11.4 | 3.2 | -19.5 | -13.0 | -4.8
O=C(COc1ccc(/C=N/NC(=O)c2ccncc2)cc1)Nc1ccc([N+](=O)[O-])cc1 | 30.8 | -6.0 | -0.8 | 1.3 | -7.7 | -7.6
COc1c(OC(C)=O)c(=O)n2c3ccccc3c3ccnc1c32 | -28.0 | -0.5 | -1.4 | -7.8 | 9.4 | 14.3
NC(=O)c1cc(S(=O)(=O)N2CCCC2)ccc1OCCOc1ccccc1 | 1.9 | 3.7 | / | -1.2 | 0.5 | /
CCCCOc1ccc(S(=O)(=O)NC(=O)C2(C)CCN2C(=O)c2c(C)noc2C)cc1 (stereo not given) | -5.1 | / | / | / | / | /
Fc1ccccc1CSc1nnc(-c2ccccc2)o1 | -7.0 | -0.3 | 1.0 | -8.6 | -19.4 | 9.1
COC(=O)c1sccc1NC(=O)Nc1cccc([N+](=O)[O-])c1 | -4.9 | 0.2 | -1.0 | -2.9 | 7.2 | 11.5
O=C(Nc1ccc(S(=O)(=O)N2CCCc3ccccc32)cc1)C1CCCO1 (stereo not given) | -3.9 | 11.1* | -0.9 | -15.4 | -8.1 | 2.2

Screening results from PubChem.
